Source: PubChem BioAssay
Hits are enriched below; roughly 2.2% of the tested compounds scored in any of these assays.
APP 5UTR inh = APP translation inhibition. SH-SY5Y APP 5'UTR-luciferase reporter, luminescence. hit rate 0.82% among 190,000. inhibition, % at 2 µM;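 active = inhibition above a set limit, derived from the sample mean plus 3 SD, cut at about 45% in these data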
IEC-6 tox-1 = counter-screen for KLF5 inhibitors: cytotoxicity in IEC-6 cells; IEC-6 cytotoxicity, luminescence viability; inhibition, % at 5 µM; hit rate 0.78% among 290,000
Ba/F3 V617F tox = reduce viability of Ba/F3 cells dependent on JAK2V617F. Ba/F3 EpoR-JAK2V617F viability, ATP luminescence. inhibition, % at 5.6 µM. hit rate 1.1% among 220,000. AID 1446;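 active = inhibition above the campaign mean plus 3 SD over all tested compounds, cut at about 24% in these data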;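 note: cytokine-independent growth of Ba/F3 cells driven by EpoR plus mutant JAK2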
aSyn UTR inh = 5' untranslated region of α-synuclein, MLPCN primary screen. inhibition, % (tested at 7.5 µM). alpha-synuclein 5'UTR reporter, inhibitor activity. AID 1813. hit rate 0.82% among 300,000; in the data active = inhibition above about 60%;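 note: H4 neuroglioblastoma cells stably carrying SNCA 5'UTR luciferase fusion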
KLF5 inhibitor = kruppel-like factor 5 inhibition | hit rate 0.23% among 290,000 | AID 1700 | inhibition, % at 5 µM | DLD-1 KLF5 promoter-luciferase reporter, luminescence;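 active = inhibition above a per-plate limit of that plate's mean compound inhibition plus 3 SD, cut at about 60% in these data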;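 note: higher means less KLF5 promoter-driven luciferase light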
BaF3 tox = counter-screen for JAK2V617F inhibitors: parental Ba/F3 viability inhibitors | AID 1486 | hit rate 1.1% among 220,000 | CellTiter-Glo ATP luminescence | inhibition, % at 5.6 µM;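 active = inhibition above a per-campaign cutoff, the mean inhibition of all tested compounds plus 3 SD, cut at about 27% in these data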
KLF5 inh confirm = confirmation of KLF5 inhibitors. shares compounds with KLF5 inhibitor. DLD-1 KLF5 promoter firefly luciferase reporter, luminescence. inhibition, % at 4 µM. hit rate 79% among 610;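 active = inhibition above a set limit taken from the earlier primary screen, cut at about 63% in these data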
IEC-6 tox-2 = rat IEC-6 cytotoxicity, KLF5 inhibitor counter-screen; shares compounds with KLF5 inhibitor; IEC-6 rat intestinal cells, viability luminescence; inhibition, % at 4 µM; hit rate 56% among 610; in the data active = inhibition above about 23%;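 note: cells exposed to compounds for 48 hours before viability read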
IEC-6 cytotox cf = IEC-6 cytotoxicity, confirmation assay; inhibition, % at 5 µM; IEC-6 rat intestinal epithelial viability, luminescence; hit rate 63% among 1,900; shares compounds with IEC-6 tox-1
A number is an active result. Cut-off read from the data, not from the text of the source, unless noted: active = inhibition above about 22%; inactive = the rest.

COc1cc(-c2noc(C)c2/C=C/c2ccc(OC(C)=O)cc2)cc(OC)c1OC was read as IEC-6 tox-1 91.1, aSyn UTR inh 95.2, KLF5 inhibitor 71.1, KLF5 inh confirm 83.5, IEC-6 tox-2 62.8 and IEC-6 cytotox cf 60.3.
`Cc1cc(C)cc(NS(=O)(=O)c2ccc3[nH]cc(C(=O)NCc4ccco4)c(=O)c3c2)c1` gave APP 5UTR inh inactive, IEC-6 tox-1 28, Ba/F3 V617F tox 64, aSyn UTR inh inactive, KLF5 inhibitor inactive, BaF3 tox 66 and IEC-6 cytotox cf 29.
`Fc1ccc2[nH]c3c(NCc4ccccc4)ncnc3c2c1` gave IEC-6 tox-1 32.7, aSyn UTR inh inactive, KLF5 inhibitor inactive and IEC-6 cytotox cf 29.8.
For CCOc1ccc(-c2nnc(-c3ccccc3)n2-c2ccccc2)cc1 the results were APP 5UTR inh inactive, IEC-6 tox-1 inactive, Ba/F3 V617F tox inactive, aSyn UTR inh inactive, KLF5 inhibitor inactive and BaF3 tox inactive.
`Cn1cc(Br)c(NS(=O)(=O)c2ccc(Cl)s2)n1` gave IEC-6 tox-1 inactive, Ba/F3 V617F tox inactive, aSyn UTR inh inactive, KLF5 inhibitor inactive and BaF3 tox inactive.
For COc1ccc(C)cc1NS(=O)(=O)c1ccc(-c2cnc(C3CC3)o2)cc1 the results were IEC-6 tox-1 90, aSyn UTR inh 102, KLF5 inhibitor inactive and IEC-6 cytotox cf 62.
Screening O=c1oc2ccccc2cc1-c1cn2cccnc2n1 returned APP 5UTR inh inactive, IEC-6 tox-1 inactive, Ba/F3 V617F tox inactive, aSyn UTR inh inactive, KLF5 inhibitor inactive and BaF3 tox inactive.
Screening COC(=O)c1ccc(Oc2cc(C)nc(-n3nc(C)cc3C)n2)cc1 returned APP 5UTR inh 93.5, IEC-6 tox-1 23.1, Ba/F3 V617F tox 74.4, aSyn UTR inh 65.2, KLF5 inhibitor 82.0, BaF3 tox 65.8, KLF5 inh confirm 80.6, IEC-6 tox-2 inactive and IEC-6 cytotox cf 45.3.
Screening CC1(C)CC(=O)C2=C(C1)OC(N)=C(C#N)C21C(=O)N(CN2CCOCC2)c2ccccc21 (configuration not stated) returned APP 5UTR inh inactive, IEC-6 tox-1 inactive, Ba/F3 V617F tox inactive, aSyn UTR inh inactive, KLF5 inhibitor inactive and BaF3 tox inactive.
Screening CCN(CC)CCNC(=O)c1ccc2c(c1NCCO)C(=O)c1ccccc1C2=O returned IEC-6 tox-1 99.9, Ba/F3 V617F tox 95.7, aSyn UTR inh 95.6, KLF5 inhibitor 106.7, BaF3 tox 101.6, KLF5 inh confirm 89.4, IEC-6 tox-2 101.8 and IEC-6 cytotox cf 101.9.
`CC1CCCN(S(=O)(=O)c2cc3c4c(c2)CCN4C(=O)CC3)C1` (configuration not stated) gave aSyn UTR inh inactive.
CC(NC(=O)c1cc(S(=O)(=O)N2CCOCC2)ccc1N1CCCC1)c1ccc(Cl)c(Cl)c1 (configuration not stated) was read as aSyn UTR inh inactive.
Screening Cc1cccc(CN2CCC(Oc3ccc(C(=O)N4CCCC4)cc3)CC2)n1 returned IEC-6 tox-1 inactive, aSyn UTR inh inactive and KLF5 inhibitor inactive.
Cc1ccccc1OCCc1c(C)[nH]c(=S)[nH]c1=O was read as APP 5UTR inh 92.0, IEC-6 tox-1 84.2, Ba/F3 V617F tox 72.5, aSyn UTR inh inactive, KLF5 inhibitor 81.7, BaF3 tox 75.2, KLF5 inh confirm 78.4, IEC-6 tox-2 54.9 and IEC-6 cytotox cf 56.3.
For CCn1c(SCC(=O)Nc2ccccc2F)nnc1-c1ccoc1C the results were IEC-6 tox-1 inactive, aSyn UTR inh inactive and KLF5 inhibitor inactive.
Cn1c(=O)n(C)c2cc([N+](=O)[O-])c(N3CCN(CCO)CC3)cc21 was read as APP 5UTR inh inactive, IEC-6 tox-1 inactive, Ba/F3 V617F tox inactive, aSyn UTR inh inactive, KLF5 inhibitor inactive and BaF3 tox inactive.
COc1ccc(CCN2C(=O)c3ccccc3NC2c2cc(Cl)c(O)c(OC)c2)cc1 (configuration not stated) was read as IEC-6 tox-1 54, aSyn UTR inh inactive, KLF5 inhibitor inactive and IEC-6 cytotox cf inactive.
